{"source": "PubChem BioAssay (NCATS)", "key": {"[1]": {"assay": "qHTS for Inhibitors of the Functional Ribonucleoprotein Complex (vRNP) of Lassa (LASV) Arenavirus: LASV Primary Screen - GLuc reporter signal (AID 1347082; calls by dose curve; tested in HEK293 reporter line; note: nearly all actives have a fitted effect of over 60% in size; note: potency is the fitted concentration of half-maximal effect)"}, "[2]": {"assay": "qHTS for Inhibitors of the Functional Ribonucleoprotein Complex (vRNP) of Lassa (LASV) Arenavirus: Viability assay - alamar blue signal for LASV Primary Screen (AID 1347083; calls by dose curve; tested in HEK293 reporter line; note: nearly all actives have a fitted effect of over 80% in size; note: potency is the fitted concentration of half-maximal effect)"}, "[3]": {"biological_target": "Nucleoprotein (Lymphocytic choriomeningitis virus (strain Armstrong)) (UniProt P09992)", "sequence (P09992 whole entry, looked up)": "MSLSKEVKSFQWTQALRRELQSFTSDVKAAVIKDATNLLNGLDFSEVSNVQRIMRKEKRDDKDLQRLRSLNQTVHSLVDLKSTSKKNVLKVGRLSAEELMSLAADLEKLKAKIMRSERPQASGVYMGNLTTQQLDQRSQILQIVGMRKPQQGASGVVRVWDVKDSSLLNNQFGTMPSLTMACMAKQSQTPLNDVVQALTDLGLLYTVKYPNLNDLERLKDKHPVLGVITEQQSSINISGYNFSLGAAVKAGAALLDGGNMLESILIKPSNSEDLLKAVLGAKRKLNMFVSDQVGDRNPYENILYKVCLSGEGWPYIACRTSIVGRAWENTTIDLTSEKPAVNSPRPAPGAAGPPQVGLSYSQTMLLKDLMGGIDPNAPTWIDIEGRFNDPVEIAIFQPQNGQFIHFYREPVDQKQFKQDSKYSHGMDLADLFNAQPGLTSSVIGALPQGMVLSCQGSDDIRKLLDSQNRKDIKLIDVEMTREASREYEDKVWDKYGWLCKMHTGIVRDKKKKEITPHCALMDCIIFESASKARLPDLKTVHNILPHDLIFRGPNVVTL", "assay": "qHTS for Inhibitors of the Functional Ribonucleoprotein Complex (vRNP) of Lymphocytic Choriomeningitis Arenaviruses (LCMV): LCMV Primary Screen - GLuc reporter signal (AID 1347086); note: nearly all actives have a fitted effect of over 70% in size; note: potency is the fitted concentration of half-maximal effect"}, "[4]": {"assay": "Cytotoxicity counterscreen for inhibitors of SARS-CoV-2 cell entry (AID 1645845); note: nearly all actives have a fitted effect of over 50% in size", "method_in_brief": "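Counterscreen run in the same HEK293-ACE2 line as the pseudotyped-particle entry assay, without particles. Viability after 48 h at 37 C was read as ATP luminescence, scaled between cell-containing and cell-free wells.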"}, "[5]": {"assay": "Inducers of the Endoplasmic Reticulum Stress Response (ERSR) in human glioma: Validation (AID 504836; active = well fitted curve in the direction sought with a large enough effect; an effect the other way counts as inactive or inconclusive)", "method_in_brief": "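Stably transfected U87-MG glioma cells carrying a GRP78-based luciferase sensor; 16 h compound incubation. Luminescence end-point read 10 min after Bright-Glo addition at room temperature.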"}, "[6]": {"assay": "qHTS for Inhibitors of the Functional Ribonucleoprotein Complex (vRNP) of Lymphocytic Choriomeningitis Arenaviruses (LCMV): Viability assay - alamar blue signal for LCMV Primary Screen (AID 1347085; calls by dose curve; tested in HEK293 reporter line; note: nearly all actives have a fitted effect of over 80% in size; note: potency is the fitted concentration of half-maximal effect)"}, "[7]": {"assay": "Primary qHTS for inhibitors of SARS-S pseudo-typed particle cell entry (AID 1479145); note: nearly all actives have a fitted effect of over 45% in size"}, "[8]": {"assay": "Primary qHTS for Huh7 cytotoxicity: counterscreen for inhibitors of MERS-S pseudotyped particle cell entry (AID 1479147)", "settings": "outcome: at 57.1 µM (top of the series) unless noted"}, "[9]": {"assay": "Primary qHTS for inhibitors of MERS-S pseudo-typed particle cell entry (AID 1479149); note: nearly all actives have a fitted effect of over 60% in size"}, "[10]": {"assay": "Primary qHTS for Vero E6 cytotoxicity: counterscreen for inhibitors of SARS-S pseudo-typed particle cell entry (AID 1479150)", "settings": "outcome: at 57.1 µM (top of the series) unless noted"}, "[11]": {"biological_target": "Alpha-galactosidase (Coffea arabica) (UniProt Q42656)", "sequence (Q42656 whole entry, looked up)": "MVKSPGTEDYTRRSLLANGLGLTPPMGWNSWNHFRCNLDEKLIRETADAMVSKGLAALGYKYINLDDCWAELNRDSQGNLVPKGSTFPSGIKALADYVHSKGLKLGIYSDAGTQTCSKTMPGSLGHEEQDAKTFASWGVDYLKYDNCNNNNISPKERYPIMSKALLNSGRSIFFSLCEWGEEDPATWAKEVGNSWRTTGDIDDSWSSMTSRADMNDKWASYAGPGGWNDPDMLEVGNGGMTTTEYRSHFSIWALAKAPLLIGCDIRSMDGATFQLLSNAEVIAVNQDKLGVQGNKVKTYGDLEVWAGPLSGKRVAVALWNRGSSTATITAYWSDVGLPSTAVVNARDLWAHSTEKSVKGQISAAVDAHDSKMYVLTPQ", "assay": "Counterscreen for Glucocerebrosidase Inhibitors: qHTS Assay for Coffee Bean alpha-Galactosidase at pH 4.5 (AID 957; active = well fitted curve in the direction sought with a large enough effect; an effect the other way counts as inactive or inconclusive)", "method_in_brief": "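Quantitative HTS of compounds (0.7 nM to 77 uM) against coffee bean alpha-galactosidase at pH 4.5, measuring 4-methylumbelliferone fluorescence released from 80 uM substrate.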"}, "[12]": {"biological_target": "Alpha-galactosidase (Coffea arabica) (UniProt Q42656)", "assay": "Counterscreen for Glucocerebrosidase Inhibitors: qHTS Assay for Coffee Bean alpha-Galactosidase at pH 5.9 (AID 998; active = well fitted curve in the direction sought with a large enough effect; an effect the other way counts as inactive or inconclusive)", "method_in_brief": "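Enzyme 2 nM + cpd (0.7 nM–77 uM titration) + 4-MU-alpha-Gal 80 uM, pH 5.9 citrate/Tween-20, RT 20 min, NaOH/glycine stop pH 10, fluor 365/440. Normalized to no-enzyme and full-activity controls; Hill-fit AC50.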"}, "[13]": {"assay": "Validation screen for inhibitors of Lassa infection (AID 463096)"}, "[14]": {"assay": "Confirmatory qHTS for VERO E6 Cytotoxicity Assay: Counterscreen for SARS-CoV-2 CPE Assay (AID 1508605); note: potency is the fitted concentration of half-maximal effect; nearly all actives have a fitted effect of over 60% in size"}, "[15]": {"assay": "Confirmatory qHTS for activators (rescue) of SARS-CoV-2 Cytopathic Effect (CPE) (AID 1508606); note: potency is the fitted concentration of half-maximal effect; nearly all actives have a fitted effect of over 70% in size"}}, "note": "Values without a mark were called inactive. Results filed as inconclusive are left out. Entries that show only a call come without a potency. Active and inactive are the calls of the source. Unless noted, calls come from the whole dose curve.", "data": [{"smiles": "Nc1ncnc2c1ncn2[C@@H]1O[C@H](CO)C[C@@H]1O", "values": [{"measurement": "Potency", "setting": "[1]", "result": "inactive"}, {"measurement": "Potency", "setting": "[2]", "result": "inactive"}, {"measurement": "Potency", "setting": "[3]", "result": "inactive"}]}, {"smiles": "C[C@]1(c2nc3c(C(N)=O)cccc3[nH]2)CCCN1", "values": [{"measurement": "Potency", "setting": "[1]", "result": "inactive"}, {"measurement": "Potency", "setting": "[2]", "result": "2.73 µM (active)"}, {"measurement": "Potency", "setting": "[3]", "result": "inactive"}, {"measurement": "Potency", "setting": "[4]", "result": "inactive"}]}, {"smiles": "CN(C)CCCc1cc(C(=O)Nc2ccc(-c3ccncc3)cc2)ccc1O", "values": [{"measurement": "outcome", "setting": "[5]", "result": "inactive"}, {"measurement": "Potency", "setting": "[1]", "result": "inactive"}, {"measurement": "Potency", "setting": "[2]", "result": "inactive"}, {"measurement": "Potency", "setting": "[6]", "result": "inactive"}]}, {"smiles": "C=C(C)[C@@]12OC3(c4ccccc4)O[C@@H]1[C@@H]1[C@@H]4O[C@]4(CO)[C@@H](O)[C@]4(O)C(=O)C(C)=C[C@H]4[C@@]1(O3)[C@H](C)[C@H]2OC(=O)/C=C/C=C/c1ccccc1", "values": [{"measurement": "Potency", "setting": "[1]", "result": "inactive"}, {"measurement": "Potency", "setting": "[2]", "result": "inactive"}, {"measurement": "Potency", "setting": "[3]", "result": "inactive"}]}, {"smiles": "NC(=O)c1c[nH]c2ccccc12", "values": [{"measurement": "Potency", "setting": "[1]", "result": "inactive"}, {"measurement": "Potency", "setting": "[2]", "result": "inactive"}, {"measurement": "Potency", "setting": "[3]", "result": "inactive"}]}, {"smiles": "Cc1ncc(C[n+]2csc(CCO)c2C)c(N)n1", "values": [{"measurement": "Potency", "setting": "[1]", "result": "inactive"}, {"measurement": "Potency", "setting": "[2]", "result": "inactive"}, {"measurement": "Potency", "setting": "[3]", "result": "inactive"}, {"measurement": "Potency", "setting": "[7]", "result": "inactive"}, {"measurement": "outcome", "setting": "[8]", "result": "inactive"}, {"measurement": "Potency", "setting": "[9]", "result": "inactive"}, {"measurement": "outcome", "setting": "[10]", "result": "inactive"}, {"measurement": "Potency", "setting": "[4]", "result": "inactive"}]}, {"smiles": "NC[C@@H]1O[C@H](C23CC4CC(CC(C4)C2)C3)Cc2c1ccc(O)c2O", "values": [{"measurement": "outcome", "setting": "[11]", "result": "inactive"}, {"measurement": "outcome", "setting": "[12]", "result": "inactive"}, {"measurement": "outcome", "setting": "[5]", "result": "inactive"}, {"measurement": "Potency", "setting": "[1]", "result": "inactive"}, {"measurement": "Potency", "setting": "[2]", "result": "inactive"}, {"measurement": "Potency", "setting": "[6]", "result": "inactive"}]}, {"smiles": "CN1N=C(N)c2cn([C@@H]3O[C@H](COP(=O)(O)O)[C@@H](O)[C@@H]3O)c3ncnc1c23", "values": [{"measurement": "Potency", "setting": "[1]", "result": "inactive"}, {"measurement": "Potency", "setting": "[2]", "result": "34.3 µM (active)"}, {"measurement": "Potency", "setting": "[3]", "result": "inactive"}]}, {"smiles": "COCCCCC(=NOCCN)c1ccc(C(F)(F)F)cc1", "values": [{"measurement": "outcome", "setting": "[11]", "result": "inactive"}, {"measurement": "outcome", "setting": "[12]", "result": "inactive"}, {"measurement": "Potency", "setting": "[1]", "result": "inactive"}, {"measurement": "Potency", "setting": "[2]", "result": "1.93 µM (active)"}, {"measurement": "Potency", "setting": "[6]", "result": "38.5 µM (active)"}]}, {"smiles": "COc1ccc(-c2cc3c(C)nc(N)nc3n(C3CCC(OCCO)CC3)c2=O)cn1", "note": "(stereo not given)", "values": [{"measurement": "Potency", "setting": "[1]", "result": "0.153 µM (active)"}, {"measurement": "Potency", "setting": "[2]", "result": "0.0544 µM (active)"}, {"measurement": "Potency", "setting": "[3]", "result": "0.153 µM (active)"}]}, {"smiles": "CCNC(=O)c1cc2c(-c3cc(OCCN4CCCC4)c(Cl)cc3Cl)nc(N)nc2s1", "values": [{"measurement": "Potency", "setting": "[1]", "result": "4.85 µM (active)"}, {"measurement": "Potency", "setting": "[2]", "result": "4.32 µM (active)"}, {"measurement": "Potency", "setting": "[3]", "result": "1.37 µM (active)"}]}, {"smiles": "CCCCC/C=C\\C\\C=C/C=C/C=C/[C@@H](O)[C@@H](O)CCCC(=O)O", "values": [{"measurement": "activity change, negative = inhibition", "setting": "[1]", "result": "-2.59% [at 0.757 µM]"}, {"measurement": "activity change, negative = reduced viability", "setting": "[2]", "result": "14.4% [at 0.757 µM]"}, {"measurement": "activity change, negative = inhibition", "setting": "[3]", "result": "-32.8% [at 0.757 µM]"}]}, {"smiles": "Cc1ccc(NC(=O)Nc2cc(C(F)(F)F)ccc2F)cc1Nc1ccc2c(c1)NC(=O)C2=Cc1ccc[nH]1", "values": [{"measurement": "Potency", "setting": "[1]", "result": "30.6 µM (active)"}, {"measurement": "Potency", "setting": "[2]", "result": "17.2 µM (active)"}, {"measurement": "Potency", "setting": "[3]", "result": "27.3 µM (active)"}]}, {"smiles": "C[C@]12C=CC(=O)C=C1CC[C@@H]1[C@@H]2CC[C@]2(C)C(=O)CC[C@@H]12", "values": [{"measurement": "Potency", "setting": "[1]", "result": "inactive"}, {"measurement": "Potency", "setting": "[2]", "result": "inactive"}, {"measurement": "Potency", "setting": "[3]", "result": "inactive"}]}, {"smiles": "Clc1nccc2c1ccc1ccccc12", "values": [{"measurement": "outcome", "setting": "[11]", "result": "inactive"}, {"measurement": "outcome", "setting": "[12]", "result": "inactive"}, {"measurement": "Potency", "setting": "[13]", "result": "inactive"}, {"measurement": "outcome", "setting": "[5]", "result": "inactive"}, {"measurement": "Potency", "setting": "[1]", "result": "inactive"}, {"measurement": "Potency", "setting": "[2]", "result": "inactive"}, {"measurement": "Potency", "setting": "[6]", "result": "inactive"}]}, {"smiles": "Oc1ccc(-c2ccc(-c3cc(Nc4cccc(CNC5CC5)c4)n[nH]3)cc2)c(O)c1", "values": [{"measurement": "Potency", "setting": "[1]", "result": "24.3 µM (active)"}, {"measurement": "Potency", "setting": "[2]", "result": "3.06 µM (active)"}, {"measurement": "Potency", "setting": "[3]", "result": "12.2 µM (active)"}]}, {"smiles": "CC(=O)O[C@@H]1/C=C/[C@](C)(O)C[C@@H](C)C/C=C/[C@H]2[C@H](O)C(C)=C(C)[C@H]3[C@H](Cc4ccccc4)NC(=O)[C@@]123", "values": [{"measurement": "Potency", "setting": "[1]", "result": "inactive"}, {"measurement": "Potency", "setting": "[2]", "result": "2 µM (active)"}, {"measurement": "Potency", "setting": "[3]", "result": "inactive"}]}, {"smiles": "CC(C)(C)Cn1c(N)nc2ccc(-c3[nH]c(C(C)(C)C)nc3-c3ccc(F)cc3)nc21", "values": [{"measurement": "Potency", "setting": "[1]", "result": "inactive"}, {"measurement": "Potency", "setting": "[2]", "result": "inactive"}, {"measurement": "Potency", "setting": "[3]", "result": "inactive"}, {"measurement": "Potency", "setting": "[14]", "result": "11.2 µM (active)"}, {"measurement": "Potency", "setting": "[15]", "result": "1.58 µM (active)"}]}, {"smiles": "CCCCCCCCCCCCCCCC(N)=O", "values": [{"measurement": "activity change, negative = inhibition", "setting": "[1]", "result": "1.8% [at 5.82 µM]"}, {"measurement": "activity change, negative = reduced viability", "setting": "[2]", "result": "2.57% [at 5.82 µM]"}, {"measurement": "activity change, negative = inhibition", "setting": "[3]", "result": "-29.4% [at 5.82 µM]"}]}]}
